Bioassay records (PubChem BioAssay)
In the library only some 2.3% were active in any assay of this set; here they are far more common.
HepG2 viability = counter-screen for TGF-b inhibitors: cytotoxicity in HepG2 cells; HepG2 CAGA-GFP viability, ATP luminescence, 18 h; Potency, µM (titrated, usually from 46.1 µM), without a hit: at the top dose activity change, negative = cytotoxicity, most hits filed as cytotoxic; 410,000 tested, 0.76% active; AID 588856
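CellTiter-Glo luminescence gave cytotoxicity after 18 hours at 37 degrees C. The cells were HepG2 CAGA-GFP in 1% FBS DMEM, stimulated with 500 pg/mL TGF-beta after compound addition. %Activity was normalised to no-cell wells (complete cell-killing) and DMSO (no toxicity), and curves were fitted and classified.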
ATXN2 expr inh = inhibitors of ATXN2 expression; HEK-293 ATXN2-luciferase reporter, luminescence, 24 h; Potency, µM (highest dose often 57 µM), for inactives: at the top dose activity change, negative = inhibition, actives largely listed as inhibitors; 360,000 tested, 0.72% active; AID 1745845; further: on the % scale 0 is the no-effect control and ±100 the full control effect; nearly all actives have a fitted effect of over 55% in size
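qHTS (up to 57 uM final) was run with 24 h compound exposure of reporter cells at 37 °C. Each well was multiplexed: SteadyGlo luminescence measured ATXN2-luciferase expression after a fluorogenic Gly-Phe-AFC viability readout (25 uM final).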
TGFb SMAD3 inh = inhibitors of TGF-b signaling; HepG2 CAGA-GFP TGF-b/SMAD3 reporter, GFP fluorescence, 18 h; TGF-beta stimulated, 500 pg/mL final; AID 588855; Potency, µM (titrated, usually from 46.1 µM), inactives show at the highest dose activity, negative = inhibition, usual class: inhibitors; 410,000 tested, 1.2% active; further: on the % scale 0 is the no-effect control and ±100 the full control effect; nearly all actives have a fitted effect of over 65% in size
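Smad-responsive CAGA-GFP expression was quantified in HEPG2 cells exposed to compounds and 500 pg/mL final TGF-beta for 18 h at 37 degrees C; unstimulated wells defined full inhibition.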
S2 tox = reduces viability in counter-screen for ATXN expression inhibitors; 400,000 tested, 0.49% active; AID 651635; Potency, µM (titrated, usually from 56.7 µM), usual class: cytotoxic; S2 cells (HEK-293 line with an ATXN2-luciferase reporter) viability, CellTiter-Fluor protease fluorescence, 24 h; further: nearly all actives have a fitted effect of over 40% in size
Active calls of the source: *; i = inactive; ? = inconclusive; . = no result shown; ! = not active in a repeat. The call rests on the fitted dose curve; in most records, active means well fitted curve in the direction sought with a large enough effect; inconclusive means small, poorly fitted or top-dose-only effect, or another doubt; inactive means no such curve, though single readings can be large; an effect the other way counts as inactive or inconclusive. Potency means the concentration at half of the fitted maximal effect.

SMILES	HepG2 viability	ATXN2 expr inh	TGFb SMAD3 inh	S2 tox
CCOC(=O)N1C(=O)[C@@](c2ccc(Cl)cc2)(C(C)C)N1C(=O)OCC	16µM*	?	?	.
Cc1c(C(=O)N2CCCCC2c2cccnc2)sc2ncnc(NCc3cccs3)c12 (stereo not drawn)	.	.	.	i
COc1cccc(/C=N/NC(=O)c2cc3cc([N+](=O)[O-])ccc3s2)c1O	10µM*	?	0%	.
Cc1ccc2nc(NC(=O)C3CCN(S(=O)(=O)c4cc([N+](=O)[O-])ccc4Cl)CC3)sc2c1	-24%	-37%	?	?
Cc1ccc2nc(N=C(N)N)nc(C)c2c1	-16%	-32%	?	i
Cc1ccccc1NC(=S)N(Cc1ccccn1)Cc1ccccc1Cl	-24%	?	?	?
Cc1c(OCC(=O)NC2CC(C)(C)NC(C)(C)C2)ccc2c1oc(=O)c1ccccc12	-11%	18µM*	10%	?
Cc1cccc(NC(=O)CSc2nc3ccccc3c3nc(CCc4c(C)n[nH]c4C)nn23)c1	-11%	32µM*!	?	16µM*
COc1nccnc1NS(=O)(=O)c1ccc(N=Cc2c(C)[nH]n(-c3ccccc3)c2=O)cc1	4%	-11%	-2%	i
Cc1ccc2[nH]cc(C(c3ccccc3)c3ccc(Cl)s3)c2c1 (stereo not drawn)	11µM*	?	?	?
Cc1cn([C@@H]2O[C@H](CO)[C@@H](O)[C@H]2F)c(=O)[nH]c1=O	.	8%	.	i
O=C(O)CNC(=O)[C@@H](CS)Cc1ccccc1	.	.	.	i
Cc1ccc2nc(N3C(=O)CNC3=S)sc2c1	-136%	?	11µM*	i
CC(=O)CC1OC(=O)C(Br)=C1NCc1ccccc1 (stereo not drawn)	7.9µM*	?	10µM*	.
Cc1ccc(-c2nc(CCNC(=O)c3ccco3)cs2)cc1	1%	-1%	-17%	i
NC(=O)C1=CC2C3C=CC2(O)C(=O)OC3O1 (stereo not drawn)	13µM*	21µM*	11µM*	.
CCOc1ccc(NC(=O)COc2ccc(S(=O)(=O)NC3CCCCC3)cc2)cc1	-6%	-6%	-25%	i
COc1ccc(OC)c(CN2CCC3(CCC(CNC(=O)c4ccco4)O3)CC2)c1 (stereo not drawn)	.	.	.	i
C[C@@H]1CN([C@H](C)CO)C(=O)c2cc(NC(=O)Nc3ccc(C(F)(F)F)cc3)ccc2O[C@H]1CN(C)Cc1ccc(Cl)c(Cl)c1	-111%	?	11µM*	13µM*
NC(=O)c1ccc2nc(-c3ccc(Oc4ccc(Cl)cc4)cc3)[nH]c2c1	.	28%	.	.
OCCCCNCc1ccc(OCc2ccc(Cl)cc2Cl)cc1	10µM*	25µM*	?	25µM*
COc1cc(NC(C)=O)ccc1-c1cc2ccccc2oc1=O	-14%	35%	?	i
Cc1ccc(-c2c[n+](CC(=O)Nc3nc(-c4ccc(F)cc4)cs3)c3n2CCC3)cc1	18µM*	-17%	?	?
O=c1[nH]nc(Sc2ncc([N+](=O)[O-])s2)n1-c1ccc2c(c1)OCCO2	.	12µM*	.	.
CC(O)(c1ccc(F)c(F)c1)c1nc(-c2cnc3ccccc3c2)cs1 (stereo not drawn)	-29%	-27%	16µM*	i
SMILES	HepG2 viability	ATXN2 expr inh	TGFb SMAD3 inh	S2 tox
Cc1sc2ccccc2[n+]1CCC[n+]1c(C)sc2ccccc21	-38%	.	11µM*	.
CN1CCN(c2ccc(-c3cc(NC=O)c4ncc(-c5ccc(F)c(Cl)c5)n4c3)cc2)CC1	-86%	?	20µM*	.
Cc1cc(Sc2nnc(N)s2)c2ccccc2n1	-101%	?	7.1µM*	25µM*
Cc1ccc(O)c(Cc2cc(C)cc(Cc3cc(C)ccc3O)c2O)c1	-89%	.	22µM*	?
CO/N=C/NC(=O)NOCc1ccc(Cl)cc1Cl	18%	4%	2%	i
Cc1cccc(N2CCN(S(=O)(=O)c3ccc4c(c3)C(C(C)C)C(=O)N4)CC2)c1C (stereo not drawn)	-57%	?	16µM*	i
CCCSc1cc(NCCOC(=O)CCC)c([N+](=O)[O-])c2nonc12	-9%	-19%	?	?
OC1(c2ccc3c(c2)CN(Cc2nccs2)CCO3)CCN(c2ccccc2F)CC1	.	.	.	i
CC(C)(C)NC(=O)C(c1ccc(-c2ccccc2)cc1)N(C[C@H]1CC[C@@H]([C@@H]2CC[C@H](CO)O2)O1)C(=O)c1ccc(C(C)(C)C)cc1 (stereo partly drawn)	-96%	-28%	?	20µM*
CC(C)(C)n1ncc2c(=O)n(Cc3ccc(C#N)c(F)c3)cnc21	-1%	.	-3%	.
O=C(CNS(=O)(=O)c1ccc([N+](=O)[O-])cc1)N/N=C/c1ccc(O)cc1O	-32%	24µM*	-1%	i
CS(=O)(=O)N1CCN(/[N+]([O-])=N/Oc2ccc([N+](=O)[O-])cc2[N+](=O)[O-])CC1 (tested in a mixture with another compound)	-9%	.	-2%	.
COc1ccc(CNC(=O)CCS(=O)(=O)c2ccc(Br)cc2)cc1	9%	4%	4%	i
Cc1cnc(-n2ncc(C(=O)NCCc3cccnc3)c2C)nc1-c1ccc(F)cc1	.	.	.	i
CC(C)CNC(=S)N1CCN(c2nc(-c3ccc(Cl)cc3)cs2)CC1	-40%	16µM*	?	?
Cc1ccc(CN2C[C@H](Sc3ccccn3)C[C@H]2C(=O)Nc2ccc3sc(C)nc3c2)c(C)c1	.	.	.	i
CCCCC1CN(CCNC(=O)c2ccccn2)Cc2ccccc2O1 (stereo not drawn)	.	.	.	i
COc1ccc(CN2CCOc3ccc(CN4CCN(CCO)CC4)cc3C2)c2ccccc12	.	.	.	i
Cc1ccc(C(=O)O/N=C(\N)c2ccccn2)cc1	-40%	13µM*	-6%	i
CCn1c(C(=O)N2CCC(C(=O)N3CCN(c4cccc(C)c4C)CC3)CC2)cc2sccc21	-13%	.	11µM*	.
CCc1ccc(-c2cc(C(=O)Nn3cnnc3)c3ccccc3n2)cc1	8.9µM*	?	?	i
COC(=O)N1C(=O)[C@@](c2ccccc2)(C2CCCCC2)N1C(=O)OC	-29%	?	?	20µM*
CCc1ccc(NC(=O)CC2C(=O)N(c3cccc(OC)c3)C(=O)N2Cc2ccc(F)cc2)cc1 (stereo not drawn)	-25%	.	?	.
CCC(OC(=O)c1ccc(S(C)(=O)=O)c([N+](=O)[O-])c1)C(=O)NC1C2CC3CC(C2)CC1C3 (stereo not drawn)	5.6µM*	?	4.5µM*	6.3µM*
CC1CCN(S(=O)(=O)c2nnc(NC(=O)c3cccc(Br)c3)s2)CC1	-37%	.	4.5µM*	.
Cc1ccc(-c2c(C3C4C=CCCC4(C)C(=O)N3Cc3ccccc3)ccc3ccccc23)cc1 (stereo not drawn)	2%	.	-8%	.
COc1ccc(OC)c(NC(=O)Nc2nc(C(N)CCc3ccccc3)cs2)c1 (stereo not drawn)	16µM*	?	?	.
